# From PubChem BioAssay AID602449 (Sanford-Burnham Center for Chemical Genomics, 2012)
# The campaign covered roughly 360,000 compounds. About 5,000 (1.4%) were called active. The entries come from a sample that favours actives as a whole. Values without a mark were called inactive.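 The calls were made as follows: active = inhibition of 50% or more, scaled per plate between neutral and stimulator controls; inactive = the rest.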
# Experiment: blockers of Ca2+-induced mitochondrial swelling – biochemical, isolated mouse mitochondria, absorbance, primary screen (AID 602449);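 also: 0% = DMSO wells given calcium and 100% = 1 mM EGTA wells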
# Details: 30 min, at 10 µM, active compounds read high
row,Structure (SMILES),inhibition
1,COc1cccc(N(Cc2nnc3n2CCCCC3)C(=O)Nc2ccccc2F)c1,0.7%
2,Cc1nc(SCC(=O)c2ccccc2)c([N+](=O)[O-])[nH]1,3.9%
3,Cc1cc(C(=O)CSc2nc(N)cc(=O)[nH]2)c(C)n1-c1cccc(F)c1,63.2% (active)
4,COC(=O)c1ccccc1Sc1c(/C=N/OCc2ccc(Cl)cc2)c(C(F)(F)F)nn1C,2.3%
5,CCN(CC)c1ccc(NC(=O)c2ccc(=O)[nH]c2)cc1S(=O)(=O)Nc1ccc(OC)cc1,-0.4%
6,CCC1CCCCN1C(=S)NC(=O)c1ccco1 (centres undefined),-3.3%
7,O=C(Cc1ccsc1)N1CCN(S(=O)(=O)c2cc(C(F)(F)F)cc(C(F)(F)F)c2)CC1,53.1% (active)
8,COc1cc(C(C(=O)NC2CCCC2)N(C(=O)c2ccco2)c2ccccc2C(C)=O)cc(OC)c1OC (centres undefined),-1.2%
9,C=C1c2c(Cl)ccc(O)c2C(O)=C2C(=O)[C@]3(O)C(O)=C(C(N)=O)C(=O)[C@@H](N(C)C)[C@@H]3[C@@H](O)C12 (some centres undefined),80.1% (active)
10,CC(=O)c1c(C)oc2ccc(NS(=O)(=O)c3ccc(C(=O)O)cc3)cc12,0.1%
11,CC(C)CC(=O)Nc1ccc(Cc2ccncc2)cc1,1.5%
12,O=C(Nc1ccccc1)Nc1nc2ccccc2s1,96.5% (active)
13,Cc1ccc(NC(=O)c2cccc(S(=O)(=O)N3CCCc4ccccc43)c2)nc1,-1.2%
14,CC1CCN(C(=O)c2ccccc2NC(=O)Cc2ccccc2)CC1,2%
15,COc1ccc(N2CCN(C(=O)CCc3nc(-c4ccc(C)cc4)no3)CC2)cc1,-0.2%
16,Cc1c(Cl)cccc1NC(=O)[C@@]1(CC(=O)O)CC(/C=C/c2ccccc2)=NO1,-0.3%
17,Cc1ccc(C(=O)NC2CCN(C(=O)Nc3ccc(F)cc3)CC2)cc1,-0.9%
18,CSCc1cc(N(C)C)nc(SCc2ccc(Cl)cc2Cl)n1,1.1%
19,CCc1nc2c(OCc3ccccc3)cccn2c1N(C)C(=O)c1ccco1,0%
20,CC(Oc1ccc(-c2ccccc2)c(F)c1)c1ccn(S(=O)(=O)c2cccc3ccccc23)n1 (centres undefined),1%
21,Cc1ccc(NC(=O)Nc2nnc(-c3ccncc3)s2)cc1,77.2% (active)
22,Cc1cccc(C(=O)Nc2ccc(Oc3cnccn3)cc2)c1,0.7%
23,CCC(C)(C)NC(=O)CN(C(=O)CCC(=O)Nc1nccs1)c1ccc2c(c1)OCO2,0.4%
24,O=C(CCn1nnc2ccccc2c1=O)N[C@@H](Cc1c[nH]c2ccccc12)C(=O)O,1.4%

row,Structure (SMILES),inhibition
1,Cc1ccc(NC(=O)NNC(=O)c2sccc2-n2cccc2)cc1,1.7%
2,COc1ccc(NS(=O)(=O)c2ccc(Oc3c(C#N)cccc3C#N)cc2)cc1,91.6% (active)
3,COc1ccccc1CNc1nc(Nc2ccccc2Cl)c2sccc2n1,74.5% (active)
4,Brc1ccccc1/C=N/Nc1nc2ccccc2o1,1.1%
5,COc1ccc(NS(=O)(=O)c2cc(NC(=O)COc3ccccc3F)ccc2OC)cc1,0.8%
6,O=C(CN1CCC(NC(=O)Nc2ccccc2)CC1)Nc1cccc([N+](=O)[O-])c1,-0.8%
7,CCOc1ccc(CN2CCN(Cc3ccon3)CC2CCO)cc1 (centres undefined),-1.1%
8,C/C(=N/NC(=O)C1COc2ccccc2O1)c1ccco1 (centres undefined),0.4%
9,Cc1ccc(S(=O)(=O)NCc2nc3ccccc3c(=O)n2N)cc1,1.2%
10,Cc1ccc(-c2csc(NC(=O)C3=COCCO3)n2)cc1C,4.6%
11,O=C(NCCCN1CCOCC1)c1cc(-c2cccc(O)c2)on1,-0.1%
12,Cc1cc2nc(SCCN3CCOCC3)[nH]c2cc1C,0%
13,CCOC(=O)c1oc2c(CN3CCN(C)CC3)c(O)ccc2c(=O)c1-c1ccc(Br)cc1,9.1%
14,Cc1ccc(S(=O)(=O)CCC(=O)Nc2nnc(CC(C)C)s2)cc1,0.4%
15,Cc1cc(C)cc(NS(=O)(=O)c2ccc(Oc3ncc(C(F)(F)F)cc3Cl)cc2)c1,50.8% (active)
16,CCOC(=O)Nc1ccc2c(c1)N(C(=O)CCN1CCN(CCO)CC1)c1ccccc1CC2,0.2%
17,Cc1cc(Br)ccc1NC(=O)c1cnc(N2CCN(c3ccccn3)CC2)c2ccccc12,0.4%
18,Fc1ccc2[nH]c3c(N4CCSCC4)ncnc3c2c1,80.7% (active)
19,O=C(NC(=S)NC1CCS(=O)(=O)C1)c1cccc([N+](=O)[O-])c1 (centres undefined),-0.7%
20,c1ccc(CSCCc2ccncc2)cc1,4%
21,C#CCCCc1nc2ccccc2c(=O)n1N,5.8%
22,CC(=O)Nc1ccc(C(=O)CSc2nc3ccc(C)cc3[nH]2)cc1,-1.5%
23,CCOC(=O)c1c(NC(=O)C(C)Sc2c[nH]c3ccccc23)sc2c1CCC2 (centres undefined),3.9%
24,O=C(Oc1ccccc1Cl)c1ccc(N2CCOCC2)c([N+](=O)[O-])c1,9.1%

row,Structure (SMILES),inhibition
1,Cc1nc2nc(SCC(=O)Nc3cccc(F)c3)[nH]c2cc1Br,63.9% (active)
2,O=C(CCC(=O)N1CCCC1)Nc1ccc([N+](=O)[O-])cc1,-1.4%
3,COc1ccc(S(=O)(=O)N2CCC(C(=O)NCCC(=O)Nc3ccccc3OC)CC2)cc1,1%
4,Cc1ccc2c(c1)C1CN(C)CCC1N2S(=O)(=O)c1cccc(F)c1 (centres undefined),0.2%
5,COc1ccc(CCNc2cc(N3CCN(C(=O)c4ccccc4OC)CC3)ccc2[N+](=O)[O-])cc1OC,55.3% (active)
6,COc1cc2c(C(=O)N3CCN(C)CC3)c(CSc3ccccc3)n(C)c2cc1Br,-3.4%
7,C/C(=N\Nc1nc2ccccc2[nH]1)c1cccs1,1.1%
8,CC(C)C[C@H]1CN([C@@H](CC(C)C)CN2CCC[C@@H]2CN2C(=O)C(=O)NC[C@@H]2Cc2ccccc2)C(=O)C(=O)N1CCc1ccccc1,1.7%
9,Cc1cccnc1NC(=O)Cn1c(=O)oc2ccccc21,-0.1%
10,CC1CCCC(NC(=O)c2cccc(N3CCCC3=O)c2)C1C (centres undefined),-0.6%
11,COc1ccc(-c2noc(CCC(=O)N3CCN(c4cccc(C)c4)CC3)n2)cc1,0.4%
12,Cc1ccc(-c2nc(-c3cccnc3)sc2CC(=O)Nc2ccc(C)c(Cl)c2)cc1,93.3% (active)
13,COCCN(C(=O)CCC(=O)Nc1nccs1)C(C(=O)NC(C)(C)C)c1ccc(Cl)cc1 (centres undefined),0.1%
14,COc1cnc(SCc2ccc(Cl)c(Cl)c2)nc1Cl,0.4%
15,CCN(CC)S(=O)(=O)c1ccc(N(C)CCc2ccc(OC)c(OC)c2)nc1,-2%
16,Cc1nc2c(OCc3ccc(Cl)cc3)cccn2c1N(C)Cc1cccs1,79.6% (active)
17,C=CCn1c(N)cc(=O)nc1SCC(=O)Nc1cccc2ccccc12,0.1%
18,CN1CCC(N(C)C(=O)c2ccc(Cl)c(S(=O)(=O)Nc3ccc(Cl)cc3)c2)CC1,-0.7%
19,CCC(C)N(C(=O)Cn1nc(C)c([N+](=O)[O-])c1C)C1CCS(=O)(=O)C1 (centres undefined),0.4%
20,COC(=O)c1cccc(-n2[nH]nnc2=S)c1,0.4%
21,O=C(CCN1C(=O)/C(=C/c2cccs2)SC1=S)NNC(=O)c1cccc(O)c1,67.7% (active)
22,O=C(Nc1ccc(C2CC2(Cl)Cl)cc1)c1cccc([N+](=O)[O-])c1 (centres undefined),77.1% (active)
23,COc1cc(C(=O)NNC(=O)CN2C(=O)NC3(CCCC3)C2=O)cc(OC)c1OC,-0.8%
24,CN(C)C(CNC(=O)c1cc2ccccc2o1)c1ccccc1 (centres undefined),0.1%

row,Structure (SMILES),inhibition
1,CN(C)CC/C=C1\c2ccccc2CSc2ccccc21,2.3%
2,CC1(C(=O)NNC(=S)NCC2CCCO2)CC1(Cl)Cl (centres undefined),-1.4%
3,Cc1ccccc1N1CC(C(=O)Nc2ccc(S(=O)(=O)N3CCCC3)cc2)CC1=O (centres undefined),-2.9%
4,Cc1nc(N2CCC(C)CC2)c2c(C)c(C(=O)Nc3cc(F)ccc3C)sc2n1,13.5%
5,COc1cccc(NC(=O)COc2cc(C)cc3oc(=O)cc(C)c23)c1,0.4%
6,COc1cccc(NC(=O)c2ccccc2N(Cc2ccccc2)S(C)(=O)=O)c1,0%
7,COc1cccc(C(C(=O)NC2CCCC2)N(C(=O)c2ccco2)c2cccc(C(C)=O)c2)c1OC (centres undefined),-2.4%
8,CCOC(=O)c1c(NC(=O)COC(=O)c2ccc(S(=O)(=O)C(F)F)cc2)sc(C(=O)N(C)C)c1C,-0.1%
9,O=C(CN(Cc1ccccc1)C(=O)c1ccc2c(c1)OCCO2)NCc1ccc2c(c1)OCO2,-5.6%
10,COc1cc(CNCc2cccs2)cc(Br)c1OC,-0.5%
11,CC1C/C(=N/NC(=O)c2cccs2)CC(C)(C)C1 (centres undefined),-1%
12,CCOC(=O)N1CCN(C(=O)Cc2ccc(-n3c(=S)[nH]c4ccccc4c3=O)cc2)CC1,-1.2%
13,CCCCC(=O)NNC(=S)NC(=O)C(c1ccccc1)c1ccccc1,69.1% (active)
14,O=C(NCc1ccc(F)cc1)C(c1ccccc1)N(C(=O)c1csnn1)C1CC1 (centres undefined),4.8%
15,NC1=NC(=O)C(Cc2cccc(Cl)c2Cl)S1 (centres undefined),1.7%
16,Cc1cc(N2CCCC2)ccc1NC(=O)COc1ccc(Cl)cc1,-0.2%
17,C[C@H]1CN([C@@H](C)CO)C(=O)CCCn2cc(nn2)CO[C@@H]1CN(C)S(=O)(=O)c1ccccc1C#N,-0.4%
18,COc1cc(NC(=S)NCc2ccc(S(N)(=O)=O)cc2)cc(OC)c1,-1%
19,CCc1nnc(NS(=O)(=O)c2ccc(NC(=O)c3cccc(OC(F)(F)C(F)F)c3)cc2)s1,2.9%
20,CNC(=O)Nc1cc(C(C)(C)C)no1,-2.3%
21,Cc1ccc(NC(=S)NC(NC(=O)Cc2cccc3ccccc23)C(Cl)(Cl)Cl)cc1 (centres undefined),55.5% (active)
22,CCOC(=O)c1c(NC(=O)CNC2CCCc3ccccc32)sc(C(N)=O)c1C (centres undefined),0.8%
